In PubChem BioAssay (NCI):
This is part of a sample that, as a whole, favours compounds with a hit. Of some 79,000 tested, about 15% had one in any assay. A number with no mark means an inactive call. Activity calls are given as the source filed them. No stated cut-off is given here; in the data, active means growth inhibition above about 70%; inactive means the rest.

Columns and labels:
[1] = NCI Yeast Anticancer Drug Screen. Data for the rad50 strain (AID 155);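 further: 0% = growth of vehicle-only cultures of the same strain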; settings: S. cerevisiae rad50 strain growth inhibition, active compounds read high
In short: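 Readout: growth inhibition relative to vehicle-treated cultures. Compound exposure was carried out in a genetically defined yeast strain deficient in DNA damage repair.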

[2] = NCI Yeast Anticancer Drug Screen. Data for the mec2-1 strain (AID 157); settings: S. cerevisiae mec2-1 strain, active compounds read high
In short: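 Using mec2-1 yeast: add compound, measure growth, express inhibition versus vehicle-treated cultures.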

[3] = NCI Yeast Anticancer Drug Screen. Data for the sgs1 mgt1 strain (AID 161);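 further: 0% = growth of cultures given vehicle only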; settings: S. cerevisiae sgs1 mgt1 strain, active compounds read high
In short: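 Compounds are added to genetically altered yeast, and growth is compared with cultures given vehicle alone to give percent inhibition.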

[4] = NCI Yeast Anticancer Drug Screen. Data for the cln2 rad14 strain (AID 165);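 further: 0% = growth equal to vehicle treated cultures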; settings: S. cerevisiae cln2 rad14 strain, active compounds read high
In short: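 Yeast strain cln2 rad14, bearing defects in cell cycle control and DNA repair, serves as the test system; values reflect growth inhibition compared with vehicle.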

[5] = NCI Yeast Anticancer Drug Screen. Data for the bub3 strain (AID 167); settings: S. cerevisiae bub3 mutant strain, active compounds read high
In short: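 Readout: yeast growth inhibition, expressed relative to vehicle-only wells. The test organism is a mutant strain from a panel with lesions in DNA repair or checkpoint genes.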

[6] = NCI Yeast Anticancer Drug Screen. Data for the mlh1 rad18 strain (AID 175); settings: S. cerevisiae mlh1 rad18 strain growth inhibition, active compounds read high
In short: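 Steps: expose repair-defective yeast to compound; measure growth; express inhibition against vehicle-treated controls.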

[7] = at 5.0 µM (retest, dose inferred, filed as 0.5)
[8] = at 50.0 µM (retest, dose inferred, filed as 5.0)

| Structure (SMILES) | growth inhibition [1, 7] | growth inhibition [1, 8] | growth inhibition ([1]; at 50.0 µM) | growth inhibition [2, 7] | growth inhibition [2, 8] | growth inhibition ([2]; at 50.0 µM) | growth inhibition [3, 7] | growth inhibition [3, 8] | growth inhibition ([3]; at 50.0 µM) | growth inhibition [4, 7] | growth inhibition [4, 8] | growth inhibition ([4]; at 50.0 µM) | growth inhibition [5, 7] | growth inhibition [5, 8] | growth inhibition ([5]; at 50.0 µM) | growth inhibition [6, 7] | growth inhibition [6, 8] | growth inhibition ([6]; at 50.0 µM) |
| --- | --- | --- | --- | --- | --- | --- | --- | --- | --- | --- | --- | --- | --- | --- | --- | --- | --- | --- |
| CC1CC[N-]CC1.CC1CC[N-]CC1.CC1CC[N-]CC1.CC1CC[N-]CC1.CS(C)=O.CS(C)=O.[Cl-].[Cl-].[Cl-].[Cl-].[Pt+4].[Rh+3] | 65% | 96% (active) | 95.5% (active) | 58% | 98% (active) | 96.8% (active) | 66% | 98% (active) | 96.3% (active) | 44% | 97% (active) | 89.3% (active) | 52% | 96% (active) | 97.9% (active) | 69% | 97% (active) | 97% (active) |
| COc1cc(C2c3cc4c(cc3[C@@H](Nc3ccc5c(c3)OCCO5)C3COC(=O)[C@H]23)OCO4)cc(OC)c1O (some centres not stated) | 96% (active) | 93% (active) | 85.2% (active) | 97% (active) | 94% (active) | 91.2% (active) | 99% (active) | 99% (active) | 87.3% (active) | 98% (active) | 99% (active) | 85.8% (active) | 98% (active) | 99% (active) | 87.2% (active) | 95% (active) | 90% (active) | 88.8% (active) |
| Cc1c[n+](=O)c2ccccc2n1[O-] | -21% | 10% | 2.6% | -14% | -16% | -16.6% | -9% | -7% | -20.4% | 8% | 1% | 70.8% (active) | 13% | -11% | -10.6% | -11% | -6% | -0.1% |
| O=C1c2ccccc2C(=O)N1c1ccccc1 | -2% | -20% | 31.4% | -3% | -1% | -5.9% | 1% | 5% | 20% | 3% | 7% | 42.2% | 36% | 15% | 2.3% | -1% | 2% | 16.4% |
| C[C@]12CCC(=O)C=C1CC[C@@H]1[C@@H]2[C@@H](O)C[C@@]2(C)[C@H]1CC[C@]2(O)C(=O)COC(=O)C1CCCC1 | -7% | -10% | 76.8% (active) | 1% | -1% | 19.8% | -2% | -9% | 87.7% (active) | -18% | -93% | 35.9% | 8% | 11% | 82.8% (active) | -7% | -16% | 72.2% (active) |
| CC(=O)/C(=C\c1ccccc1Cl)C(=O)CCN(C)C | -35% | 93% (active) | 37.4% | 8% | 96% (active) | 38.1% | 0% | 94% (active) | 74% (active) | 6% | 97% (active) | 20.6% | 7% | 97% (active) | 18.4% | -17% | 97% (active) | 80.8% (active) |
| Cn1c2ccccc2c2c(C#N)c(C#N)c([N+](=O)[O-])cc21 | 30% | 98% (active) | 97.2% (active) | 29% | 98% (active) | 78.5% (active) | 9% | 98% (active) | 75.2% (active) | 9% | 97% (active) | 42% | 27% | 98% (active) | 93.2% (active) | 26% | 98% (active) | 76.8% (active) |
| CCN(C(=O)O)c1ccc(/C=C/c2ccnc3ccccc23)cc1 | 4% | 94% (active) | 2.4% | -16% | 96% (active) | -17.9% | 5% | 96% (active) | 40.1% | -26% | 91% (active) | -0.1% | -17% | 95% (active) | 23% | -7% | 91% (active) | 29.4% |
| CN(C)CC/C(=N\Nc1ccc(Cl)cc1)c1ccccc1 | 98% (active) | 99% (active) | 99.2% (active) | 100% (active) | 99% (active) | 98.8% (active) | 100% (active) | 99% (active) | 99% (active) | 96% (active) | 99% (active) | 95.9% (active) | 98% (active) | 99% (active) | 99.6% (active) | 99% (active) | 99% (active) | 98.7% (active) |
